Publication PMC5540273 (PLoS ONE, 2017)

Key:
Details in all cases: concentration: 1 μM,replicates: in singlicate; n = 1
ZAK = test system: ZAK
ZAP70 = test system: ZAP70
p38-alpha = test system: T1, p38-alpha
T1 construct: gene MAPK14

p38-beta = test system: T2, p38-beta
T2 construct: gene MAPK11

p38-delta = test system: p38-delta
p38-gamma = test system: T3, p38-gamma
T3 construct: gene MAPK12
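Note: KINOMEscan kinase panel screen.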

## Cl.Nc1n[nH]c2cc(-c3ccccn3)ccc12 [GSK2189892]
ZAK
  %Inh: 14%
ZAP70
  %Inh: 0%
p38-alpha
  %Inh: 0%
p38-beta
  %Inh: 0%
p38-delta
  %Inh: 22%
p38-gamma
  %Inh: 4%

## CC(=O)Nc1nc2cnc(Nc3cc(NC(=O)c4cccc(CC(C)(C)C#N)c4)ccc3C)nc2s1
ZAK
  %Inh: 0%
ZAP70
  %Inh: 5%
p38-alpha
  %Inh: 100%
p38-beta
  %Inh: 100%
p38-delta
  %Inh: 43%
p38-gamma
  %Inh: 74%

## Cn1ccc2ncnc(Oc3ccc(NC(=O)Nc4cncc(C(F)(F)F)c4)c(Cl)c3)c21
ZAK
  %Inh: 0%
ZAP70
  %Inh: 0%
p38-alpha
  %Inh: 47%
p38-beta
  %Inh: 30%
p38-delta
  %Inh: 0%
p38-gamma
  %Inh: 0%

## Cn1ccc2ncnc(Oc3ccc(NC(=O)Nc4ccnc(C(F)(F)F)c4)c(Cl)c3)c21
ZAK
  %Inh: 17%
ZAP70
  %Inh: 0%
p38-alpha
  %Inh: 18%
p38-beta
  %Inh: 0%
p38-delta
  %Inh: 25%
p38-gamma
  %Inh: 0%

## O=C(Nc1ccc(Oc2ccc3nc(NC(=O)C4CC4)cn3n2)c(F)c1)c1cccn(-c2ccccc2)c1=O
ZAK
  %Inh: 77%
ZAP70
  %Inh: 0%
p38-alpha
  %Inh: 4%
p38-beta
  %Inh: 9%
p38-delta
  %Inh: 0%
p38-gamma
  %Inh: 87%

## N#Cc1cccc(C(=O)NC2CCN(c3ccnc(Nc4ccc(F)cc4)n3)C2)c1 (stereo not drawn) [GSK1379708]
ZAK
  %Inh: 0%
ZAP70
  %Inh: 0%
p38-alpha
  %Inh: 35%
p38-beta
  %Inh: 0%
p38-delta
  %Inh: 38%
p38-gamma
  %Inh: 0%

## C[C@@H]1CNc2c(sc3ccc4nc(-c5ccncc5)ccc4c23)C(=O)N1
ZAK
  %Inh: 0%
ZAP70
  %Inh: 0%
p38-alpha
  %Inh: 0%
p38-beta
  %Inh: 8%
p38-delta
  %Inh: 11%
p38-gamma
  %Inh: 16%

## COc1ccc(Nc2nccc(N3CCC(NC(=O)c4cccc(C#N)c4)C3)n2)cc1 (stereo not drawn) [GSK1379730]
ZAK
  %Inh: 26%
ZAP70
  %Inh: 0%
p38-alpha
  %Inh: 5%
p38-beta
  %Inh: 0%
p38-delta
  %Inh: 38%
p38-gamma
  %Inh: 0%

## O=C(Nc1cccc(Oc2ccc3nccn3n2)c1)Nc1cccc(C(F)(F)F)c1
ZAK
  %Inh: 97.8%
ZAP70
  %Inh: 3%
p38-alpha
  %Inh: 17%
p38-beta
  %Inh: 12%
p38-delta
  %Inh: 0%
p38-gamma
  %Inh: 19%

## CCOC(=O)N1CCC(n2cnc(-c3ccc(F)cc3)c2-c2ccnc(N)n2)CC1 [SB-219952]
ZAK
  %Inh: 9%
ZAP70
  %Inh: 14%
p38-alpha
  %Inh: 95.3%
p38-beta
  %Inh: 34%
p38-delta
  %Inh: 0%
p38-gamma
  %Inh: 23%

## CCNCC(Cc1ccccc1)NC(=O)c1cc(Br)c(-c2ccnc3[nH]ccc23)s1.Cl.Cl (stereo not drawn) [GSK1383280]
ZAK
  %Inh: 15%
ZAP70
  %Inh: 0%
p38-alpha
  %Inh: 11%
p38-beta
  %Inh: 0%
p38-delta
  %Inh: 53%
p38-gamma
  %Inh: 0%

## CN(c1ccc2c(c1)nc(NCc1ccc(F)cc1)n2C)c1ccnc(Nc2ccc(CS(C)(=O)=O)cc2)n1.Cl [GW813244]
ZAK
  %Inh: 41%
ZAP70
  %Inh: 13%
p38-alpha
  %Inh: 13%
p38-beta
  %Inh: 6%
p38-delta
  %Inh: 0%
p38-gamma
  %Inh: 44%

## Cc1ccc2c(-c3ccnc(Nc4ccc(C(F)(F)F)cc4)n3)cnn2n1 [GW819776]
ZAK
  %Inh: 0%
ZAP70
  %Inh: 15%
p38-alpha
  %Inh: 0%
p38-beta
  %Inh: 0%
p38-delta
  %Inh: 0%
p38-gamma
  %Inh: 44%

## O=C(NOCC1CC1)c1cc(Br)c(F)c(F)c1Nc1ccc(I)cc1Cl
ZAK
  %Inh: 0%
ZAP70
  %Inh: 0%
p38-alpha
  %Inh: 0%
p38-beta
  %Inh: 1%
p38-delta
  %Inh: 35%
p38-gamma
  %Inh: 0%

## CC(C)c1nc(-c2cccc(NS(=O)(=O)c3ccccc3)c2)c(-c2ccnc(Nc3ccc4c(c3)CN(C)CC4)n2)s1 [GSK1649598]
ZAK
  %Inh: 98.6%
ZAP70
  %Inh: 7%
p38-alpha
  %Inh: 91.5%
p38-beta
  %Inh: 35%
p38-delta
  %Inh: 48%
p38-gamma
  %Inh: 7%

## Cc1ccc(Nc2ccnc(Nc3ccc4c(c3)CS(=O)(=O)C4)n2)cc1O.Cl [GW579362]
ZAK
  %Inh: 56%
ZAP70
  %Inh: 37%
p38-alpha
  %Inh: 96.8%
p38-beta
  %Inh: 85%
p38-delta
  %Inh: 99.8%
p38-gamma
  %Inh: 23%

## Cn1ccc2ncnc(Oc3ccc(NC(=O)Nc4cnn(C(C)(C)C)c4)c(Cl)c3)c21
ZAK
  %Inh: 0%
ZAP70
  %Inh: 6%
p38-alpha
  %Inh: 91.6%
p38-beta
  %Inh: 28%
p38-delta
  %Inh: 3%
p38-gamma
  %Inh: 24%

## FC(F)(F)c1cc(Br)cc(Nc2nccc(-c3cnn4ncccc34)n2)c1 [GW810578]
ZAK
  %Inh: 16%
ZAP70
  %Inh: 0%
p38-alpha
  %Inh: 0%
p38-beta
  %Inh: 0%
p38-delta
  %Inh: 0%
p38-gamma
  %Inh: 41%

## Cl.Cl.NC[C@H](CC1CCCCC1)NC(=O)c1ccc(-c2ccnc3[nH]ccc23)s1 [GSK1581428]
ZAK
  %Inh: 0%
ZAP70
  %Inh: 0%
p38-alpha
  %Inh: 0%
p38-beta
  %Inh: 0%
p38-delta
  %Inh: 7%
p38-gamma
  %Inh: 13%

## O=C1NCCc2[nH]c(-c3ccncc3)cc21
ZAK
  %Inh: 20%
ZAP70
  %Inh: 0%
p38-alpha
  %Inh: 2%
p38-beta
  %Inh: 27%
p38-delta
  %Inh: 62%
p38-gamma
  %Inh: 26%

## O=C(Nc1ccccc1)c1cccc(Oc2ccc3nccn3n2)c1
ZAK
  %Inh: 0%
ZAP70
  %Inh: 0%
p38-alpha
  %Inh: 0%
p38-beta
  %Inh: 0%
p38-delta
  %Inh: 0%
p38-gamma
  %Inh: 3%

## CN(c1cccc(CNc2nc(Nc3ccc4c(c3)CC(=O)N4)ncc2C(F)(F)F)c1)S(C)(=O)=O
ZAK
  %Inh: 0%
ZAP70
  %Inh: 0%
p38-alpha
  %Inh: 0%
p38-beta
  %Inh: 0%
p38-delta
  %Inh: 11%
p38-gamma
  %Inh: 9%

## O=C(Nc1n[nH]c2cc(-c3ccco3)ccc12)C1CC1 [SB-737447]
ZAK
  %Inh: 0%
ZAP70
  %Inh: 0%
p38-alpha
  %Inh: 0%
p38-beta
  %Inh: 0%
p38-delta
  %Inh: 3%
p38-gamma
  %Inh: 26%

## COc1cc2nccc(Nc3ccc(Oc4ccccc4)cc3)c2cc1OC.Cl [GI261656]
ZAK
  %Inh: 55%
ZAP70
  %Inh: 0%
p38-alpha
  %Inh: 0%
p38-beta
  %Inh: 0%
p38-delta
  %Inh: 20%
p38-gamma
  %Inh: 0%

## COC(=O)c1cccc(NC(=O)NC2CCN(c3ccnc(Nc4cc(OC)c(OC)c(OC)c4)n3)C2)c1 (stereo not drawn) [GSK1379767]
ZAK
  %Inh: 3%
ZAP70
  %Inh: 17%
p38-alpha
  %Inh: 37%
p38-beta
  %Inh: 0%
p38-delta
  %Inh: 22%
p38-gamma
  %Inh: 0%

## COc1cccc(C2=C(Nc3cccc(Cl)c3)C(=O)NC2=O)c1 [SB-341556]
ZAK
  %Inh: 16%
ZAP70
  %Inh: 1%
p38-alpha
  %Inh: 0%
p38-beta
  %Inh: 0%
p38-delta
  %Inh: 11%
p38-gamma
  %Inh: 0%

## Cc1nnc(-c2ccc3occ(-c4ccc(S(C)=O)cc4)c3n2)o1 (stereo not drawn)
ZAK
  %Inh: 0%
ZAP70
  %Inh: 0%
p38-alpha
  %Inh: 0%
p38-beta
  %Inh: 0%
p38-delta
  %Inh: 0%
p38-gamma
  %Inh: 0%

## C[C@@H](Oc1cc(-n2cnc3cc(-c4cnn(C)c4)ccc32)sc1C(N)=O)c1ccccc1Cl [GSK580432]
ZAK
  %Inh: 6%
ZAP70
  %Inh: 0%
p38-alpha
  %Inh: 0%
p38-beta
  %Inh: 0%
p38-delta
  %Inh: 0%
p38-gamma
  %Inh: 0%

## CCn1c(-c2nonc2N)nc2cncc(Br)c21 [SB-738004]
ZAK
  %Inh: 15%
ZAP70
  %Inh: 9%
p38-alpha
  %Inh: 6%
p38-beta
  %Inh: 0%
p38-delta
  %Inh: 0%
p38-gamma
  %Inh: 7%

## Cc1n[nH]c2cc(Nc3ccnc(Nc4cccc(CN5CCOCC5)c4)n3)ccc12 [GW682569]
ZAK
  %Inh: 14%
ZAP70
  %Inh: 17%
p38-alpha
  %Inh: 11%
p38-beta
  %Inh: 0%
p38-delta
  %Inh: 28%
p38-gamma
  %Inh: 0%

## CC(C)S(=O)(=O)N1CCN(Cc2ccc3c(c2)nc(NC(=O)c2ccsc2)n3C[C@H](O)c2ccccc2)CC1 [GW635815]
ZAK
  %Inh: 1%
ZAP70
  %Inh: 0%
p38-alpha
  %Inh: 6%
p38-beta
  %Inh: 4%
p38-delta
  %Inh: 47%
p38-gamma
  %Inh: 0%

## C[C@@H](Oc1cc(-n2cnc3ccc(-c4ccncc4)cc32)sc1C(N)=O)c1ccccc1Cl [GSK483724]
ZAK
  %Inh: 21%
ZAP70
  %Inh: 61%
p38-alpha
  %Inh: 1%
p38-beta
  %Inh: 0%
p38-delta
  %Inh: 39%
p38-gamma
  %Inh: 0%

## COc1cccc(OC)c1C(=O)Nc1cccc(-c2nn3ccccc3c2-c2ccnc(Nc3cccc(F)c3)n2)c1 [GSK361065]
ZAK
  %Inh: 66%
ZAP70
  %Inh: 0%
p38-alpha
  %Inh: 21%
p38-beta
  %Inh: 90%
p38-delta
  %Inh: 11%
p38-gamma
  %Inh: 24%

## COC(=O)Nc1nc2cc(Oc3ccc(NC(=O)Nc4cc(C(F)(F)F)ccc4Cl)cc3)ccc2[nH]1.Cl [GW697465]
ZAK
  %Inh: 98.4%
ZAP70
  %Inh: 0%
p38-alpha
  %Inh: 83%
p38-beta
  %Inh: 45%
p38-delta
  %Inh: 48%
p38-gamma
  %Inh: 0%

## O=C(NCC1CC1)c1ccc(-c2cc(C(=O)NC3CC3)ccc2F)cc1 [GW810445]
ZAK
  %Inh: 0%
ZAP70
  %Inh: 0%
p38-alpha
  %Inh: 55%
p38-beta
  %Inh: 0%
p38-delta
  %Inh: 0%
p38-gamma
  %Inh: 29%

## Cc1ccc(C(=O)Nc2ccc(Oc3ccc4nc(NC(=O)C5CC5)cn4c3)c(F)c2)c(=O)n1-c1ccccc1
ZAK
  %Inh: 96.1%
ZAP70
  %Inh: 0%
p38-alpha
  %Inh: 0%
p38-beta
  %Inh: 0%
p38-delta
  %Inh: 0%
p38-gamma
  %Inh: 34%

## O=c1[nH]cc(-c2ccc(O)cc2)c2sc(-c3ccncc3)cc12 [GSK1033723]
ZAK
  %Inh: 1%
ZAP70
  %Inh: 0%
p38-alpha
  %Inh: 0%
p38-beta
  %Inh: 0%
p38-delta
  %Inh: 0%
p38-gamma
  %Inh: 26%
